Records with an inconclusive call do not appear. Where a call stands in place of a potency, no number is given. Calls of active or inactive are those of the source. Calls follow the shape of the dose curve; as a rule, active = well fitted cell-killing curve with a large enough effect; inconclusive = small, poorly fitted or top-dose-only effect; inactive = flat fitted curve, though single readings scatter.
Key:
[1] = Cell Viability - LYMP2-009 (AID 968); also: series mostly up to about 92 µM; nearly all actives have a fitted effect of over 55% in size
[2] = Cell Viability - LYMP2-011 (AID 969); also: nearly all actives have a fitted effect of over 60% in size
Procedure, shortened: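 Cytotoxicity qHTS with ATP content as read-out: lymphoblastoid cells (2500/well) exposed to compound for 24 h at 37 C, then luciferase luminescence measured. Concentration-response data fitted with the standard Hill equation to give AC50.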

[3] = Cell Viability - LYMP2-013 (AID 970); also: series mostly up to about 92 µM; nearly all actives have a fitted effect of over 55% in size
Procedure, shortened: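 qHTS cytotoxicity: ATP-dependent luminescence (CellTiter-Glo, 30 min room temperature) read after 24 h compound exposure at 37 C of 2500 LYMP2-013 lymphoblastoid cells per well. Concentration-response fitted with Hill equation to give AC50.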

[4] = Cell Viability - LYMP2-015 (AID 971); also: nearly all actives have a fitted effect of over 55% in size
Procedure, shortened: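 Cytotoxicity readout: decrease in intracellular ATP (CellTiter-Glo luminescence) in 2500 LYMP2-015 lymphoblastoid cells/well after 24 h compound exposure at 37 C. Concentration-response data fitted with the standard Hill equation to give AC50.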

[5] = Cell Viability - LYMP2-017 (AID 972); also: series mostly up to about 92 µM; nearly all actives have a fitted effect of over 55% in size
Procedure, shortened: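 CellTiter-Glo luminescence (cellular ATP, 30 min RT) measured cytotoxicity after 24 hr compound treatment at 37 C. Cells were a human lymphoblastoid line, LYMP2-017, plated at 2500/well and incubated 5 hr first; concentration-response fitted with Hill equation for AC50.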

[6] = Cell Viability - LYMP2-019 (AID 973); also: nearly all actives have a fitted effect of over 55% in size
Procedure, shortened: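 AC50 values come from Hill-equation fits of luminescent intracellular ATP (CellTiter-Glo, 30 min, room temperature) following 24 h compound exposure at 37 C. Cells: LYMP2-019 lymphoblastoid line, 2500 per well, in complete culture medium.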

[7] = Cell Viability - LYMP2-021 (AID 974); also: nearly all actives have a fitted effect of over 55% in size
Procedure, shortened: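 AC50 values come from Hill-equation fits to CellTiter-Glo luminescence (ATP content), read after 24 hour compound exposure at 37 C of 2500 LYMP2-021 lymphoblastoid cells/well; tetraoctylammonium bromide as positive control.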

[8] = Cell Viability - LYMP2-023 (AID 975)
Procedure, shortened: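 Intracellular ATP, read by CellTiter-Glo luminescence, reports viability after 24 hr compound exposure at 37 C. 2500 lymphoblastoid cells/well (LYMP2-023) seeded 5 hr beforehand; Hill fits give AC50; positive control tetraoctylammonium bromide.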

[9] = Cell Viability - LYMP2-025 (AID 976); also: series mostly up to about 92 µM
Procedure, shortened: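 Cytotoxicity read as loss of intracellular ATP (luciferase luminescence) after 24 h compound treatment at 37 C. Uses LYMP2-025 lymphoblastoid cells in 1536-well format; Hill-equation modelling gives AC50; tetraoctylammonium bromide as positive control.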

[10] = Cell Viability - LYMP2-002 (AID 977); also: series mostly up to about 92 µM
Procedure, shortened: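 Human lymphoblastoid cells (2500/well) in complete medium were preincubated 5 hr at 37 C, then exposed to compounds for 24 hr at 37 C. Intracellular ATP was read by CellTiter-Glo luminescence; AC50 came from Hill-equation concentration-response fits.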

[11] = Cell Viability - LYMP2-006 (AID 978); also: series mostly up to about 92 µM; nearly all actives have a fitted effect of over 60% in size
Procedure, shortened: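 Human lymphoblastoid cells (LYMP2-006), 2500/well in complete medium, were treated with compound for 24 hr at 37 C. Cellular ATP was read by CellTiter-Glo luminescence after 30 min, and AC50 values came from Hill-equation fits of concentration-response data.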

[12] = Cell Viability - LYMP2-007 (AID 979);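 also: cells exposed to compound for 24 h before reading; nearly all actives have a fitted effect of over 60% in size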
Procedure, shortened: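 AC50 values come from Hill-equation fits of luminescent intracellular ATP (CellTiter-Glo, 30 min, room temperature) following 24 h compound exposure at 37 C. Cells: LYMP2-007 lymphoblastoid line, 2500 per well, in complete culture medium.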

[13] = Cell Viability - LYMP2-008 (AID 980); also: nearly all actives have a fitted effect of over 60% in size
Procedure, shortened: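 Cytotoxicity determined from ATP-dependent luciferase luminescence (CellTiter-Glo) following 24 h compound exposure of human lymphoblastoid LYMP2-008 cells at 37 C. Concentration-response data fitted to the Hill equation to give AC50.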

[14] = Cell Viability - LYMP2-010 (AID 981); also: nearly all actives have a fitted effect of over 55% in size; also: potency is read from the fitted curve at half-maximal effect
Procedure, shortened: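 CellTiter-Glo ATP luminescence measured cytotoxicity after 24 h compound exposure at 37 C. LYMP2-010 cells were seeded at 2500/well, with tetraoctylammonium bromide as control; concentration-response curves gave AC50 values by the Hill equation.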

[15] = Cell Viability - LYMP2-012 (AID 982)
[16] = Cell Viability - LYMP2-014 (AID 983); also: series mostly up to about 92 µM; nearly all actives have a fitted effect of over 50% in size
Procedure, shortened: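 Intracellular ATP loss, read by luciferase luminescence, measures acute cytotoxicity after 24 h compound exposure of lymphoblastoid LYMP2-014 cells (2500/well, 37 C). Concentration-response data fitted to the Hill equation for AC50.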

[17] = Cell Viability - LYMP2-016 (AID 984); also: nearly all actives have a fitted effect of over 55% in size
Procedure, shortened: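 Human lymphoblastoid LYMP2-016 cells, 2500 per well, treated with compounds for 24 h at 37 C. Viability read as intracellular ATP by CellTiter-Glo luminescence after 30 min at room temperature; AC50 from Hill fits of concentration-response.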

[18] = Cell Viability - LYMP2-018 (AID 985); also: nearly all actives have a fitted effect of over 50% in size
Procedure, shortened: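 Viability read as CellTiter-Glo luminescence (cellular ATP) after 24 hr compound exposure at 37 C of 2500 LYMP2-018 lymphoblastoid cells/well, pre-plated 5 hr. Hill-equation modelling gave AC50.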

[19] = Cell Viability - LYMP2-020 (AID 986)
Procedure, shortened: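 Cytotoxicity in qHTS format: luminescent ATP readout from CellTiter-Glo after 24 h compound exposure at 37 C in complete medium. LYMP2-020 lymphoblastoid cells were seeded at 2500/well; concentration-response data fitted to the Hill equation for AC50.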

[20] = Cell Viability - LYMP2-022 (AID 987); also: nearly all actives have a fitted effect of over 55% in size
Procedure, shortened: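 Cytotoxicity read as decreased cellular ATP (CellTiter-Glo luminescence, 30 min room temperature) after 24 hours compound exposure of 2500 lymphoblastoid LYMP2-022 cells/well at 37 C. Concentration-response data fitted with standard Hill equation for AC50.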

SMILES | outcome [1] | outcome [2] | outcome [3] | outcome [4] | outcome [5] | outcome [6] | outcome [7] | outcome [8] | outcome [9] | outcome [10] | outcome [11] | outcome [12] | outcome [13] | Potency [14] | outcome [15] | outcome [16] | outcome [17] | outcome [18] | outcome [19] | outcome [20]
CC(=O)Oc1ccccc1C(=O)O | inactive | inactive | inactive | inactive | inactive | inactive | inactive | inactive | inactive | inactive | inactive | inactive | inactive | inactive | inactive | inactive | inactive | inactive | inactive | inactive
O=c1[nH]cnc2[nH]ncc12 | inactive | inactive | inactive | inactive | inactive | inactive | inactive | inactive |  | inactive | inactive | inactive | inactive | inactive | inactive | inactive | inactive | inactive | inactive | inactive
Cn1cnc([N+](=O)[O-])c1Sc1ncnc2nc[nH]c12 |  |  |  |  |  |  |  |  | inactive | inactive |  |  |  | 39.8 µM (active) |  | inactive |  |  |  | 
NC(=O)c1cnccn1 | inactive | inactive | inactive | inactive | inactive | inactive | inactive | inactive | inactive | inactive | inactive | inactive | inactive | inactive | inactive | inactive | inactive | inactive | inactive | inactive
CCCC(CCC)C(=O)O | inactive | inactive | inactive | inactive | inactive | inactive | inactive | inactive | inactive | inactive | inactive | inactive | inactive | inactive | inactive | inactive | inactive | inactive | inactive | inactive
NS(=O)(=O)c1cc2c(cc1Cl)NC=NS2(=O)=O | inactive | inactive | inactive | inactive | inactive | inactive | inactive | inactive | inactive | inactive | inactive | inactive | inactive | inactive | inactive | inactive | inactive | inactive | inactive | inactive
NC(N)=NC(=O)c1nc(Cl)c(N)nc1N | inactive | inactive | inactive | inactive | inactive | inactive | inactive | inactive | inactive | inactive | inactive | inactive | inactive |  | inactive | inactive | inactive | inactive |  | inactive

From PubChem BioAssay (NCATS)
